Data taken from PubChem BioAssay (NCATS).
Calls of active or inactive are those of the source. Calls come from the whole dose curve; as a rule, active = well fitted curve in the direction sought with a large enough effect (not every such curve was filed as active); inconclusive = small, poorly fitted or top-dose-only effect, or effect the other way, or another doubt; inactive = no such curve, though single readings can be large or run the other way.

The compounds below were run against Pyruvate kinase PKM (Homo sapiens) (UniProt P14618) (assay: qHTS Assay for Activators of Human Muscle Pyruvate Kinase (AID 954)). Settings: purified human muscle pyruvate kinase, luciferase-coupled luminescence, 1 h; series mostly up to 57.5 µM.
Pyruvate kinase PKM (Homo sapiens), sequence (P14618 whole entry, looked up): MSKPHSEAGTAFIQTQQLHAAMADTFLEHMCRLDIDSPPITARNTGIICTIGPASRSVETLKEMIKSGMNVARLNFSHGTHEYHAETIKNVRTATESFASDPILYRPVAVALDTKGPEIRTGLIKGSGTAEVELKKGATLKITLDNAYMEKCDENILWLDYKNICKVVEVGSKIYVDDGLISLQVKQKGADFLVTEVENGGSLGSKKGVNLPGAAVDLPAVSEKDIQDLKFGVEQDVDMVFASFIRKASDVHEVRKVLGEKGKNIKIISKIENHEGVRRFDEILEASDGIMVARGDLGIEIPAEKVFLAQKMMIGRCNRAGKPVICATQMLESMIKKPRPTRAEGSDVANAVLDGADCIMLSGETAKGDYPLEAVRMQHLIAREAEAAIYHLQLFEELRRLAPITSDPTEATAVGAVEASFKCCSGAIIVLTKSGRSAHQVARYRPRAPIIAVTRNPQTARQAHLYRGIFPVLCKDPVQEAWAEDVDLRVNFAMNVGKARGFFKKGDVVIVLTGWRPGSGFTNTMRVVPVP
Protocol: NIH Molecular Libraries Screening Centers Network [MLSCN]
NIH Chemical Genomics Center [NCGC]
Wael M. Rabeh, Lyudmila Nedyalkova and Hee-Wan Park [Structural Genomics Consortium, 100 College St. Toronto, Ontario, Canada]
Human pyruvate kinase muscle 2 enzyme was supplied as a highly purified (>95% pure) preparation by the Structural Genomics Consortium in Toronto (Ontario, Canada) and was assayed for its ability to generate ATP from ADP using phosphoenolpyruvate (PEP) as a substrate. ATP generation was detected in a coupled reaction by luciferase-mediated luminescence, an ATP-dependent process. Pyruvate kinase substrates, PEP and ADP, were present in the assay at Km and approximately […]-fold below Km respectively. The enzyme was assayed at an intermediate level of activity to screen for inhibitors and activators.
NCGC Assay Protocol Summary:
Three uL of substrate mix (final concentration, 50 mM imidazole pH 7.2, 50 mM KCl, 7 mM MgCl2, 0.5 mM PEP, 0.1 mM ADP, 0.01% Tween 20, 0.05% BSA) was dispensed into 1536 well plates. 23 nL of compound were delivered by a pin tool and 1 uL of enzyme mix (final concentration, 0.1 nM pyruvate kinase, 50 mM imidazole pH 7.2, 0.05% BSA) was added. Plates were incubated at room temperature for 1 hour. Two uL of detection and kinase stop mix (PKLight, Cambrex) was added, the plates centrifuged, and luminescence read by a ViewLux (Perkin Elmer) at 5 second exposure/plate. Data were normalized to the uninhibited and AC100 inhibition (no enzyme or 110 uM N-methyl-2,3-diphenyl-1,2,4-thiadiazol-5-imine; CID: 682802; LOPAC-S-4063). To monitor activation, 0.3 nM pyruvate kinase was included in one control column.
For `C[C@@H]1O[C@H](C[N+](C)(C)C)C[C@H]1O`, the outcome was “inactive”. With `O=C(O)CC[N+](=O)[O-]` the outcome was “inactive”. In the case of `CCCN1CCO[C@@H]2c3cc(O)ccc3OC[C@H]21`, the outcome is reported as “inactive”. In the case of `NCCc1c[nH]c2ccccc12`, the outcome is reported as “inactive”. In the case of `c1ccc(CCCN2CCN(CCOC(c3ccccc3)c3ccccc3)CC2)cc1`, the outcome is reported as “inactive”. With `NC(N)=NOCCC(N)C(=O)O` (stereo unspecified) the outcome was “inactive”. `CNCCc1ccc(O)c(O)c1` was tested, and the outcome was “inactive”. In the case of `CC(=O)NCCc1c[nH]c2ccccc12`, the outcome is reported as “inactive”. With `CC[C@@]1(O)C(=O)OCc2c1cc1n(c2=O)Cc2cc3ccccc3nc2-1` the outcome was “inactive”. For `NCc1cc(=O)[nH]o1`, the outcome was “inactive”. `Clc1cnc(Oc2ccc(Oc3ncc(Cl)cc3Cl)cc2)c(Cl)c1` was tested, and the outcome was “inactive”. For `CCCCc1ccc(C(=O)O)nc1`, the outcome was “inactive”. In the case of `CN[C@@H]1C[C@@H](c2ccc(Cl)c(Cl)c2)c2ccccc21`, the outcome is reported as “inactive”. `S=C(NC1CCCCC1)N1CCC(c2cnc[nH]2)CC1` was tested, and the outcome was “inactive”. `CC(C)Oc1cccnc1N(C)C1CCN(Cc2ccccc2)CC1` was tested, and the outcome was “inactive”. With `Cn1cnc(CCN)c1` the outcome was “inactive”. In the case of `C[C@]12N[C@H](Cc3ccccc31)c1ccccc12`, the outcome is reported as “inactive”. With `CCCN(CCC)[C@@H]1CCc2ccc(O)cc2C1` the outcome was “inactive”. With `CNCCc1c[nH]c2ccc(O)cc12` the outcome was “inactive”. In the case of `NC(=NCCC[C@H](N)C(=O)O)N[N+](=O)[O-]`, the outcome is reported as “inactive”. For `c1ccc2sc(C3(N4CCCCC4)CCCCC3)cc2c1`, the outcome was “inactive”. With `Cc1nccc2c1[nH]c1ccccc12` the outcome was “inactive”. With `O=C1CCCN1CC#CCN1CCCC1` the outcome was “inactive”. For `NCCc1c[nH]c2ccc(O)cc12`, the outcome was “inactive”. For `CC1=NN=C(c2ccc(N)cc2)c2cc3c(cc2C1)OCO3`, the outcome was “inactive”. With `O=C(O)Cc1cnc[nH]1` the outcome was “inactive”. For `COc1ccc2c(c[n+](C)c3c4cc5c(cc4ccc23)OCO5)c1OC`, the outcome was “inactive”. With `Cc1nc(-c2ccc(-c3ccc(C(=O)N4CCc5cc6c(cc54)C4(CCN(C)CC4)CO6)cc3)c(C)c2)no1` the outcome was “inactive”. With `Cc1c(C(=O)c2cccc3ccccc23)c2cccc3c2n1[C@H](CN1CCOCC1)CO3` the outcome was “inactive”. In the case of `CCCN1CCC[C@H](c2cccc(O)c2)C1`, the outcome is reported as “inactive”. For `C#CCOC(=O)C1=CCCN(C)C1`, the outcome was “inactive”.
